According to article PMC4336329 (PLoS ONE, 2015):
The campaign covered roughly 310,000 compounds. About 14,000 (4.5%) showed an effect of 50% or more. The effect is printed as a negative number. This is one part of a sample in which strong results are shown more often than they occur.

Molecular target: human ether-à-go-go-related gene (hERG) potassium channel (human, UniProt Q12809)
Test: primary screen, population patch clamp on CHO cells stably expressing hERG; higher = less effect of the substance
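Further: peak tail current of the secondary pulse compared with the same well before compound.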

human ether-à-go-go-related gene (hERG) potassium channel, sequence (Q12809 whole entry, looked up): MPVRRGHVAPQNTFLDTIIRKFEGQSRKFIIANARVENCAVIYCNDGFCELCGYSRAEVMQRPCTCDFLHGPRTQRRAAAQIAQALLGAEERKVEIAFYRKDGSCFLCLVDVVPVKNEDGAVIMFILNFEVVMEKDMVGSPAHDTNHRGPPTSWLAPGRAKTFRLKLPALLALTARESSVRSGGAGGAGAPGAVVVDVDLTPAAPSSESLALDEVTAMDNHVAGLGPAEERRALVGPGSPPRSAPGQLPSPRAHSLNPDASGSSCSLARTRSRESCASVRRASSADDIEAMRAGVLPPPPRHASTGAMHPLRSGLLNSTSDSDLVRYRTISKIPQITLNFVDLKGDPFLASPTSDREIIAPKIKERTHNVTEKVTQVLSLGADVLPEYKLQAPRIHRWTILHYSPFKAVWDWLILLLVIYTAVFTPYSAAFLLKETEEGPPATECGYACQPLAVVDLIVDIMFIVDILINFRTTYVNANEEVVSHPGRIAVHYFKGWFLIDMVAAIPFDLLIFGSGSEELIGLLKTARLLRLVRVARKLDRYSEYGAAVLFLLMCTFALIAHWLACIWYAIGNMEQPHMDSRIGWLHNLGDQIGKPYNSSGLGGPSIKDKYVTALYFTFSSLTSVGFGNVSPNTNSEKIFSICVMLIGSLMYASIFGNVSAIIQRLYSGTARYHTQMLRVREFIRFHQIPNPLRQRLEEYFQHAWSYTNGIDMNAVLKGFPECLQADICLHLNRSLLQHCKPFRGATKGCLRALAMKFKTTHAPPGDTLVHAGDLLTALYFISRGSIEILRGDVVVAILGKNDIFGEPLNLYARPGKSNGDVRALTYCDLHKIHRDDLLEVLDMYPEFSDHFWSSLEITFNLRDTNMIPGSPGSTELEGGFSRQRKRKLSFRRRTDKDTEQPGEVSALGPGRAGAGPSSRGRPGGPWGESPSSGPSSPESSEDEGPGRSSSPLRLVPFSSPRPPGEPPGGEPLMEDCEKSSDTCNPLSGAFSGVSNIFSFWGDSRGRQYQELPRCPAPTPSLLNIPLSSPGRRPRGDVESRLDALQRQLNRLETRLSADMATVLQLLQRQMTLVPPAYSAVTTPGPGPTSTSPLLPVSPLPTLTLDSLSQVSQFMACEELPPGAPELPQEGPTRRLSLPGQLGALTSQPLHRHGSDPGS

| SMILES | hERG current change (%, negative = inhibition) at 10uM [%] |
| --- | --- |
| Nc1ccc(SCCN2C(=O)c3ccccc3C2=O)cc1 | -1.22 |
| CN(C)c1ccc2c(O)cc(=O)n(C)c2c1 | 6.76 |
| O=[N+]([O-])c1cccc2c(N3CCCC3)ccnc12 | -77.7 |
| COc1ccccc1CC(=O)N(CCC1=CCCCC1)c1c(N)n(Cc2ccccc2)c(=O)[nH]c1=O | -12 |
| Cl.O=C(NCCN1CCN(c2ccccc2)CC1)c1cccc(Cl)c1 | -54.2 |
| O=C(COc1ccccc1)NC1CCSC1=O (stereo not shown) | -72.9 |
| O=C(c1ccc2c(c1)OCO2)C1CCCN(Cc2ccccc2OC(F)F)C1 (stereo not shown) | -58.8 |
| O=C(C(Cc1ccccc1)n1cccc1)N1CCCCCC1 (stereo not shown) | 12.1 |
| O=C(NCc1cccc(Cl)c1)c1ccc2c(c1)OCO2 | 0.973 |
| CC(NCCOc1ccccc1F)C(=O)Nc1ccc(S(N)(=O)=O)cc1 (stereo not shown) | 13.4 |
| CCOc1ccccc1N(CC(=O)NC1CCCCC1)S(=O)(=O)c1ccc(C)cc1 | -7.2 |
| Cc1onc(-c2ccccc2)c1C(=O)OCCOc1ccc([N+](=O)[O-])cc1[N+](=O)[O-] | -17.9 |
| c1csc(Cn2nnnc2CN2CCN(c3nc4ccccc4s3)CC2)c1 | -46 |
| CCOc1ccc(N(CC(=O)NC2CCCCC2)C(=O)CCC(=O)Nc2nc(C)cs2)cc1 | -50.6 |
| CCCN1CCC(=O)N(CCOc2ccccc2)CC1 | -6.3 |
| CCc1nc(SCc2ccc(Cl)cc2)n[nH]1 | 12 |
| O=C(CCc1ccccc1)Nc1ccccc1C(=O)NCc1ccco1 | 0.64 |
| Cc1ccc(CNC(=O)c2cccnc2Cl)cc1 | 9.97 |
| Cc1cccc(NC(=S)Nc2cccc3ccccc23)c1 | 15.9 |
| CN(c1cccc(NC(=O)c2cccc([N+](=O)[O-])c2)c1)S(C)(=O)=O | 13.1 |
| O=C(NC1CC2CCC(C1)N2Cc1ccccc1)c1cccc(F)c1 (stereo not shown) | -60.5 |
| Cc1ccc(C(=O)c2cc3c(cc2N)OCCO3)cc1 | -11.4 |

| SMILES | hERG current change (%, negative = inhibition) at 10uM [%] |
| --- | --- |
| Nc1nc(Nc2ccccc2F)nc(N2CCCC2)c1[N+](=O)[O-] | 4.5 |
| O=C(NCc1ccccc1)c1ccc(CN2CCC(Cc3ccccc3)CC2)cc1 | -70.3 |
| O=C(CSc1nc2cc([N+](=O)[O-])ccc2n1-c1ccc(F)cc1)NC1CCS(=O)(=O)C1 (stereo not shown) | -52.6 |
| O=C(Cn1cnc2c(nnn2Cc2ccc(F)cc2)c1=O)NCc1ccco1 | -18.2 |
| CCOC(=O)CN1C(=O)C(C)(C)Oc2ccc(C(=O)Nc3ccccc3OC)cc21 | -6.76 |
| Cc1ccccc1OCC(=O)N1CCCCCCC1 | 1.22 |
| COc1ccc(CC(=O)c2ccc(O)cc2O)cc1 | -3.19 |
| COC(=O)C1CCN(C(=O)COc2ccc(N(C)S(=O)(=O)c3ccc(C)cc3)cc2)CC1 | -33.8 |
| NC1=Nc2cccc3cccc1c23 | 21.3 |
| O=C(CCCNS(=O)(=O)c1cccc2nsnc12)NCc1ccc(Cl)cc1 | -37.9 |
| CC1=NNC(=O)C1CC(=O)N/N=C/C(Br)=C/c1ccccc1 (stereo not shown) | 9.09 |
| O=P(O)(CCc1ccccc1)CN1CCCCC1 | 10.9 |
| CCCn1ncc(CN2CCC(n3nccc3NC(=O)c3ccccc3OC)CC2)c1C | -79.2 |
| CCCn1nnc(NC(=O)COc2ccc(C3CCCCC3)cc2)n1 | -31.1 |
| C=CCn1c(SCC(=O)NCc2ccc3c(c2)OCO3)nnc1-c1cccnc1 | -0.64 |
| CN1C2CCC1CC(OC(=O)c1ccc(Cl)cc1)(C(=O)O)C2.Cl (stereo not shown) | 1.82 |
| COCCNC(=O)C(c1ccco1)N(C(=O)Cn1nnc2ccccc21)c1cc(C)ccc1C (stereo not shown) | -4.75 |
| O=C1c2ccccc2C(=O)N1CCCCSc1nnc2ccccn12 | -22.7 |
| O=C1CC(c2ccco2)CC(O)=C1C=NCCN1CCNCC1 (stereo not shown) | 2.1 |
| COCCNC(=S)N1CCc2cc(OC)c(OC)cc2C1COc1ccc(C(C)C)cc1 (stereo not shown) | 16.7 |
| Cc1cc(-c2n[nH]c(=S)n2/N=C/c2ccco2)n[nH]1 | 7.99 |
| CCOc1ccc(C(=O)Nc2nnc(C)s2)cc1OCC | -4.04 |

| SMILES | hERG current change (%, negative = inhibition) at 10uM [%] |
| --- | --- |
| Cc1ccc(C(=O)Nc2cccc(S(=O)(=O)N3CCCC3)c2)o1 | -9.98 |
| O=C(CN1C(=O)CC(c2ccco2)Sc2ccccc21)NCc1ccc2c(c1)OCO2 (stereo not shown) | -37.1 |
| Cc1cc(NC(=O)CCC(=O)N(Cc2ccccc2)C(C(=O)NC2CCCC2)c2ccco2)no1 (stereo not shown) | -21.8 |
| CCc1ccccc1NC(=O)c1cc(S(=O)(=O)N(C)C)ccc1N1CCCC1 | -32.2 |
| CCOC(=O)CC(NC(=O)c1cc2cccc(OC)c2oc1=O)c1ccc(OC)cc1 (stereo not shown) | -5.76 |
| CC(C)(C)[C@H]1C=C(C(=O)N2CCN(Cc3ccccc3)CC2)O[C@@H](OCc2ccc(CO)cc2)C1 | -38.9 |
| Cc1ccc(C(=O)c2cc([N+](=O)[O-])ccc2N2CCN(C)CC2)cc1 | -64.5 |
| CC(C)(C)OC(=O)N1CCC[C@H]1C(=O)Nc1ccc(Br)cc1 | 13.5 |
| Clc1ccc(-c2c[n+]3c(n2-c2ccccc2)SCC3)cc1.[Cl-] | -62.7 |
| CC(C)(CO)NCc1cccc(OCc2ccc(Cl)cc2)c1 | -30.8 |
| N/C(=N\OC(=O)N1c2ccccc2Sc2ccccc21)c1ccc(Br)cc1 | 5.79 |
| COC(=O)c1ccc(NC(=S)N2CCN(C(=O)c3ccco3)CC2)cc1 | -4.94 |
| CCC(C(=O)NC1CC1)n1nc(C)c2c(C)n(-c3ccc(C)cc3)nc2c1=O (stereo not shown) | -62 |
| COCCn1nnnc1CN(CCc1ccccc1)Cc1cc2cc(OC)ccc2[nH]c1=O | -47.8 |
| O=C(CSc1nc2ccccc2n1Cc1ccccc1)N/N=C/c1ccccc1C(=O)O | -0.979 |
| FC(F)(F)c1cc(-c2cccs2)nc(-n2cc(Cl)cn2)n1 | 0.253 |
| C=CCn1c(SCCN2CCOCC2)nc2c1c(=O)[nH]c(=O)n2C | 8.38 |
| c1ccc(CNc2c3ccccc3nc3ccccc23)cc1 | -77.1 |
| COc1ccc(S(=O)(=O)N2CCN(Cc3cccc([N+](=O)[O-])c3)CC2)cc1 | -87.4 |
| COc1ccc(-c2nc3c(=O)n(C)c(=O)[nH]c3n2CCc2ccccc2)cc1 | 22.1 |
| O=C(CCc1nnc(C2CCCCC2)o1)N1CCCCC1CCn1cccn1 (stereo not shown) | 3.65 |
| O=C(COc1cc(F)ccc1[N+](=O)[O-])Nc1ccc(N2CCOCC2)cc1 | 7.65 |

| SMILES | hERG current change (%, negative = inhibition) at 10uM [%] |
| --- | --- |
| Cc1nnc(-c2cnn(-c3ccccc3)c2N)n1Cc1cccc(C(F)(F)F)c1 | -18.8 |
| COc1ccc(NC(=O)c2cccnc2Sc2ccccc2)c(OC)c1 | 7.52 |
| Cc1ccc(S(=O)(=O)N(C)CC(=O)OCC(=O)c2c(N)n(C)c(=O)n(C)c2=O)cc1 | -47.1 |
| CCn1c(SC(C)C(=O)NCC2CCCO2)nc2scc(-c3ccccc3)c2c1=O (stereo not shown) | -28.7 |
| Cc1cccc(C(=O)Oc2ccc(/C=N/NC(=O)c3ccncc3)cc2)c1 | 3.1 |
| O=C(CN1CCN(S(=O)(=O)c2cccc(Cl)c2)CC1)N1CCCCC1 | -24.8 |
| Cc1ccccc1NC(=S)N(CCN(C)C)C(C)c1ccccn1 (stereo not shown) | -8.78 |
| CCc1nnc(NC(=O)CSc2ccc(-c3ccc(C)cc3)nn2)s1 | 9.49 |
| COc1cc(C(=O)Nc2ccc3c(c2)ncn3C(C)(C)C)cc(OC)c1OC | 9.04 |
| Cc1ccccc1S(=O)(=O)Cc1ccc(C(=O)N(C)C2CCCCC2)o1 | -12.5 |
| Cn1cc(CN2CCC(C(O)CCc3ccccc3)CC2)c(-c2ccccc2F)n1 (stereo not shown) | -71.3 |
| O=C(NCCN1CCOCC1)/C(=C/c1ccccc1)NC(=O)c1ccccc1 | -16.4 |
| Cc1cc(C)n(C(=O)c2cc(F)c(F)cc2C)n1 | 4.1 |
| O=C(CNC(=O)c1cccc(F)c1)OCc1cc(=O)n2cc(Br)ccc2n1 | -9.66 |
| CC(=O)OCn1ncc(N2CCOCC2)c(Br)c1=O | 16.5 |
| Cc1ccc(C)c(NC(=O)CCN2CC(C)OC(C)C2)c1 (stereo not shown) | 1.59 |
| O=C(Nc1ccc2ncccc2c1)c1cc(Cl)ccc1Cl | 12.6 |
| Cc1cc(C(=O)N2CCN(c3ccc([N+](=O)[O-])cc3)CC2)co1 | -75.5 |
| COc1cccc(NC(=O)c2cc3c(=O)n4ccccc4nc3n(CC(C)C)c2=N)c1 | -82 |
